tim23-1 inh = inhibits growth of tim23-1 mutant yeast; S. cerevisiae tim23-1 growth, BacTiter-Glo luminescence, 24 h; inhibition, % at 20 µM; AID 463212; 1.3% of 330,000 active;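 active means growth inhibition of the mutant yeast at or above 50%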;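 further: temperature-sensitive mutant grown at 25 °C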
SKKanGAS inh = inhibitors of SKKanGAS S. pyogenes growth in kanamycin (SK-promoter or general growth effect); BacTiter-Glo, 6 h; inhibition, % at 7.5 µM; 1.3% of 300,000 active; AID 1662;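 active means mean replicate score, as percent of positive control median, at least 50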;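 further: strain carries kanamycin resistance gene driven by streptokinase promoter and grows in 40 µg/ml kanamycin; loss of luminescence reflects streptokinase promoter inhibition or plain growth inhibition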
NALP1 inh = blocks the NALP1 inflammasome reconstituted in yeast; 0.61% of 280,000 active; inhibition, % at 10 µM; S. cerevisiae NALP1/ASC/caspase-1 growth, X-gal OD620, 72 h; AID 2071; in the data active means inhibition mostly above about 24%, no sharp cut-off; inactive means mostly below about 32%
TIM10 inh = TIM10 yeast growth inhibition. S. cerevisiae TIM10 strain growth, BacTiter-Glo luminescence, 24 h. inhibition, % at 10 µM. 1.4% of 330,000 active;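 active means inhibition of 40% or more at the single tested concentration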;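 further: wild-type TIM10 isogenic control strain grown at permissive 25 °C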
tim10-1 inh = inhibits growth of tim10-1 mutant yeast; S. cerevisiae tim10-1 ts strain growth, BacTiter-Glo, 24 h; inhibition, % at 20 µM; 2.2% of 330,000 active; AID 463190;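 active means inhibition of at least 40%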;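 further: mutant grown at 25 °C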
PfHsp90 set2 = reduces growth (ATP signal) of yeast expressing P. falciparum Hsp90. S. cerevisiae expressing PfHsp90, BacTiter-Glo ATP, 48 h; yeast lacking PDR1 and PDR3 efflux regulators. inhibition, % at 9.4 µM. 0.32% of 310,000 active. AID 504621;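 active means every replicate shows inhibition above about 80%, whatever the replicate mean, limit read from the data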
tim10-1 conf = tim10-1 yeast growth inhibition, confirmed; S. cerevisiae tim10-1 ts strain growth, BacTiter-Glo, 24 h; AID 463213; 56% of 7,400 active; inhibition, % at 20 µM; shares compounds with tim10-1 inh;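 active means inhibition of yeast growth at or above a set limit in either of two repeat tests at 20 µM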;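 further: tim10-1 mutant grown at permissive 25 °C to find synthetic lethal compounds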
TIM10 conf = confirmation of TIM10 yeast growth inhibitors | shares compounds with TIM10 inh | S. cerevisiae tim10 strain growth, BacTiter-Glo luminescence, 24 h | inhibition, % at 10 µM | 63% of 4,600 active;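 active means inhibition of yeast growth at or above a set limit in either of two replicates at 10 µM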; further: this counterscreen used the strain with wild-type TIM10
tim23-1 confirm = confirmation of tim23-1 mutant yeast growth inhibitors. S. cerevisiae tim23-1 growth, BacTiter-Glo luminescence, 24 h. shares compounds with tim23-1 inh. 83% of 4,400 active. inhibition, % at 20 µM. AID 463218;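 active means inhibition above about 39% in either of two replicate wells at 20 µM, limit read from the data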;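 further: temperature-sensitive tim23-1 mutant grown at 25 °C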
Hits are given with their value; n = inactive; x = no result shown. The list is not random: actives were taken first. Their share in the collection is about 4.8%.

SMILES | tim23-1 inh | SKKanGAS inh | NALP1 inh | TIM10 inh | tim10-1 inh | PfHsp90 set2 | TIM10 conf | others
O=C(N/N=C/c1ccsc1)c1cc2ccccc2o1 | 56 | n | n | 55 | 46 | n | 48 | tim10-1 conf=n;tim23-1 confirm=67
COc1cccc(NC=C2C(=O)OC3(CCCCC3)OC2=O)c1 | 74 | n | n | 58 | 66 | n | 72 | tim10-1 conf=70;tim23-1 confirm=74
O=C(Nc1nccs1)c1cc2c(s1)CCCCC2 | 58 | 77 | n | 46 | n | n | 59 | tim23-1 confirm=65
Nc1nc2nccc(-c3ccco3)n2n1 | n | n | n | n | n | n | x
O=C(CN1C(=O)NC2(CCCC2)C1=O)N1CCN(S(=O)(=O)c2ccccc2Br)CC1 | n | n | n | n | n | n | x
Cc1cc(C)n(Cc2ccccc2F)c(=O)c1C#N | n | n | n | n | n | n | x
O=C(O)c1cnc(-c2ccccc2)nc1Sc1ccccc1 | n | n | n | n | n | x | x
CC(=O)Nc1nc2n(n1)C(c1ccccc1)C=C(c1ccccc1)N2 (stereo unspecified) | n | n | n | n | n | n | x
O=[N+]([O-])c1c(C(Cl)Cl)nn(-c2ccc(Cl)cc2)c1N1CCCCC1 | 64.4 | n | n | 55.8 | 44.4 | n | 41.0 | tim10-1 conf=62.1;tim23-1 confirm=67.3
COc1cccc(/C=N/NC(=O)C(C)Cn2cnc3ccccc32)c1 (stereo unspecified) | n | n | n | n | n | n | x
COc1ccc(-c2cc(C(F)F)n3ncc(C(=O)n4ccnc4C)c3n2)cc1 | n | n | n | n | n | n | x
Cc1cccc(/C(N)=N/OC(=O)Cc2ccccc2)c1 | n | n | n | n | n | n | x
COc1cc(/C=N/NC(=O)c2cccc3ccccc23)cc(OC)c1OC | n | n | n | n | n | n | x
CC(C)(C)CC(C)(C)NC(=O)CSCC(=O)Nc1ccc2ccccc2c1 | 67 | n | n | n | 64 | n | x | tim10-1 conf=35;tim23-1 confirm=52
Cc1c(NS(=O)(=O)c2cc(C(=O)NCc3cccnc3)cc(Cl)c2Cl)c(=O)n(-c2ccccc2)n1C | n | n | x | n | n | n | x
N/C(Cc1ccc([N+](=O)[O-])cc1)=N\OC(=O)COc1cccc2ccccc12 | 60 | n | n | 76 | 64 | n | 72 | tim10-1 conf=73;tim23-1 confirm=91
COc1ccccc1C1CCN(c2ccc(CO)cc2[N+](=O)[O-])CC1 | 64 | n | n | 42 | 64 | n | 36 | tim10-1 conf=61;tim23-1 confirm=73
O=Cc1cn(-c2ccccc2)nc1-c1ccncc1 | 56 | n | n | 47 | n | x | 38 | tim23-1 confirm=47
CCOc1ccc(C(=O)CN2CCN(S(=O)(=O)c3ccc(Br)cc3)CC2)cc1 | n | n | n | n | n | x | x
CCCOc1ccccc1/C=C(\C#N)C(=O)Nc1cccnc1 | 85 | n | n | 54 | 73 | n | 46 | tim10-1 conf=48;tim23-1 confirm=71
Cc1cc(C)c2c(CCl)cc(=O)oc2c1 | 62 | n | x | 42 | 49 | x | 40 | tim10-1 conf=40;tim23-1 confirm=53
COc1ccc(OC)c(C(=O)COC(=O)c2cc(C)oc2C)c1 | n | n | n | n | n | n | x
O=C1CC(c2ccc(Cl)cc2)Oc2ccc(Cl)cc21 (stereo unspecified) | x | x | x | x | x | n | x
Clc1ccc(-c2n[nH]c3c2CCC3)cc1Cl | 59 | 88 | n | 49 | 56 | n | 57 | tim10-1 conf=49;tim23-1 confirm=n
O=C(N/N=C/c1ccc([N+](=O)[O-])o1)c1ccc2c(c1)OCO2 | 79 | n | n | 64 | 64 | n | 52 | tim10-1 conf=60;tim23-1 confirm=n
SMILES | tim23-1 inh | SKKanGAS inh | NALP1 inh | TIM10 inh | tim10-1 inh | PfHsp90 set2 | TIM10 conf | others
COc1ccc(-c2nc(CNS(=O)(=O)c3cc(OC)ccc3OC)cs2)cc1 | n | n | x | n | n | n | x
Cc1ccc2nc(NC(=O)C3CCN(S(=O)(=O)c4cccc5nsnc45)CC3)sc2c1 | n | n | n | n | n | n | x
CC(C)(C)C(=O)OC/C(N)=N/OC(=O)c1ccc(Cl)c(Cl)c1 | 84 | n | n | 77 | 63 | n | 86 | tim10-1 conf=42;tim23-1 confirm=69
CC1(C)CC(=O)C2=C(C1)NC1=C(C(=O)c3ccccc31)C2c1ccc(Cl)cc1 (stereo unspecified) | 52 | n | n | 40 | 50 | n | n | tim10-1 conf=36;tim23-1 confirm=46
COc1ccccc1C1CC(c2ccccc2)=NN1C(=O)c1ccccc1 (stereo unspecified) | 62 | n | n | n | 42 | n | x | tim10-1 conf=46;tim23-1 confirm=52
CCC(C)c1ccc(NC(=O)NCc2cccnc2)cc1 (stereo unspecified) | n | n | n | n | n | x | x
N#C/C(=C\c1cc(Cl)cc(Cl)c1O)C(=O)NC1CCCCC1 | 54 | n | n | n | 49 | n | x | tim10-1 conf=n;tim23-1 confirm=58
CCC1CSC(Nc2ccc(C(=O)/C=C/c3ccc(Oc4ccccc4)cc3)cc2)=N1 (stereo unspecified) | n | n | n | n | n | n | x
CCOC(=O)c1sc(NC(=S)NC(=O)CC(C)C)cc1C | n | n | n | 57.9 | 53.1 | n | 51.4 | tim10-1 conf=41.9
Cc1ccc(NC(=O)c2cccc3cccnc23)cc1 | 65 | n | n | n | 42 | n | x | tim10-1 conf=41;tim23-1 confirm=80
O=c1[nH]nc(SCc2nc3ccccc3s2)n1C1CC1 | n | n | n | n | n | n | x
N/C(=N\OC(=O)c1ccc(F)cc1)c1ccccc1 | 73 | n | n | 63 | 68 | n | 61 | tim10-1 conf=64;tim23-1 confirm=76
Cc1ccc(/C=C2/NC(=O)N(Cc3ccccc3F)C2=O)s1 | n | n | n | n | n | n | x
C/C(=N\NC(=O)CNc1cccc(C(F)(F)F)c1)c1ccc(Br)cc1 | n | n | n | n | n | n | x
O=c1n(Cc2ccc(Cl)cc2)c2sc3c(c2c2ncnn12)CCCC3 | 68 | n | n | n | 44 | n | x | tim10-1 conf=n;tim23-1 confirm=58
COc1ccc(C(=O)CSc2nnc(-c3ccc(C)cc3)o2)cc1 | n | n | n | n | n | x | x
Cc1ccc(-n2ncc3c2CCCC3NC(=O)c2csnn2)cc1C (stereo unspecified) | 52 | n | n | n | 59 | n | x | tim10-1 conf=41;tim23-1 confirm=43
CC1(C)CC(=NOC(=O)c2ccccc2)CC(C)(C)N1O | 68 | n | n | 58 | 58 | n | 70 | tim10-1 conf=61;tim23-1 confirm=78
N/C(Cc1ccc([N+](=O)[O-])cc1)=N\OC(=O)c1ccccc1F | 58.9 | n | n | 64.1 | 71.7 | n | 52.3 | tim10-1 conf=71.5;tim23-1 confirm=54.2
N#C/C(=C\c1ccc(F)c(F)c1)C(=O)NC1CCCCC1 | 68 | n | 60 | 65 | 52 | n | 78 | tim10-1 conf=65;tim23-1 confirm=59
Cc1cccc(Cc2c(C)[nH]c(=O)c(C#N)c2C)c1 | n | n | n | n | n | n | x
COc1ccccc1-c1nnc(SCC(=O)N2CCOCC2)o1 | n | n | n | n | n | n | x
O=C(C1=C(O)/C(=C/c2ccc(O)cc2)CCC1)C(F)(F)F | 52 | x | n | n | 50 | n | x | tim10-1 conf=n;tim23-1 confirm=59

Screens (PubChem BioAssay)
